Laboratory results from PubChem BioAssay AID1159580 (chemical genetic matrix, 2015).
The campaign covered roughly 5,500 compounds. About 2,000 (36%) were called active. Roughly 18% stayed inconclusive and do not appear here. Cut-off read from the data, not from the text of the source: active = normalized growth mostly below about 0.91 (no sharp cut-off); inconclusive = no clear call, values can overlap the other calls; inactive = mostly above about 0.92. The list shows a part of the results.

Assay: chemical genetic growth profiling, strain panel (AID 1159580);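 note: tested at 20 µM; growth read once vehicle control cultures reached saturation at 30 °C; 1 = growth at the plate median or of vehicle wells; lower values mean less growth of the strain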
Details: growth OD

Measured: normalized growth

C=C1C2CC[C@H]3[C@]4(C)C[C@H](OC5OC(CO)C(OS(=O)(=O)O)C(OS(=O)(=O)O)C5OC(=O)CC(C)C)C[C@@H](C(=O)O)[C@H]4CC[C@]3(C2)[C@H]1O (some centres undefined)
inactive: S. cerevisiae deletion strains, locus YJR043C, strain POL32, hits give low values 1 | S. cerevisiae deletion strains, locus YJR075W, strain HOC1, hits give low values 1.01 | S. cerevisiae deletion strains, locus YKL009W, strain mrt4, hits give low values 0.984 | S. cerevisiae deletion strains, locus YKL068W, hits give low values 0.981 | S. cerevisiae deletion strains, locus YKL085W, strain MDH1 (second series), hits give low values 0.97 | S. cerevisiae deletion strains, locus YKL085W, strain MDH1, hits give low values 0.97 | S. cerevisiae deletion strains, locus YKL160W, strain elf1, hits give low values 0.984 | S. cerevisiae deletion strains, locus YKL190W, strain CNB1, hits give low values 1.01 | S. cerevisiae deletion strains, locus YKR001C, strain vps1, hits give low values 0.976 | S. cerevisiae deletion strains, locus YKR026C, strain gcn3, hits give low values 1.01 | S. cerevisiae deletion strains, locus YKR091W, strain srl3, hits give low values 1.01 | S. cerevisiae deletion strains, locus YLL001W, strain dnm1, hits give low values 1.03 | S. cerevisiae deletion strains, locus YLL026W, hits give low values 1.01 | S. cerevisiae deletion strains, locus YLL041C, strain sdh2, hits give low values 1.01 | S. cerevisiae deletion strains, locus YLR027C, strain aat2, hits give low values 1.01 | S. cerevisiae deletion strains, locus YLR039C, strain RIC1, hits give low values 0.99 | S. cerevisiae deletion strains, locus YLR058C, strain SHM2, hits give low values 1.01 | S. cerevisiae deletion strains, locus YLR102C, strain apc9, hits give low values 0.983 | S. cerevisiae deletion strains, locus YLR221C, strain rsa3, hits give low values 0.995 | S. cerevisiae deletion strains, locus YLR258W, strain gsy2, hits give low values 1.02 | S. cerevisiae deletion strains, locus YLR262C, strain YPT6 (second series), hits give low values 1.01 | S. cerevisiae deletion strains, locus YLR262C, strain YPT6, hits give low values 0.994 | S. cerevisiae deletion strains, locus YLR268W, strain sec22, hits give low values 0.987 | S. cerevisiae deletion strains, locus YLR320W, strain mms22, hits give low values 1.01 | S. cerevisiae deletion strains, locus YLR330W, strain CHS5, hits give low values 1.01 | S. cerevisiae deletion strains, locus YLR342W, strain FKS1 (second series), hits give low values 1.01 | S. cerevisiae deletion strains, locus YLR342W, strain FKS1, hits give low values 1.01 | S. cerevisiae deletion strains, locus YLR357W, strain rsc2, hits give low values 0.986 | S. cerevisiae deletion strains, locus YLR370C, strain arc18, hits give low values 1 | S. cerevisiae deletion strains, locus YLR371W, strain rom2, hits give low values 0.987 | S. cerevisiae deletion strains, locus YLR384C, strain iki3, hits give low values 0.991 | S. cerevisiae deletion strains, locus YLR418C, strain cdc73, hits give low values 1 | S. cerevisiae deletion strains, locus YML016C, strain PPZ1, hits give low values 1.01 | S. cerevisiae deletion strains, locus YML032C, strain rad52, hits give low values 0.984 | S. cerevisiae deletion strains, locus YML120C, strain ndi1, hits give low values 1.01 | S. cerevisiae deletion strains, locus YML124C, strain tub3, hits give low values 0.987 | S. cerevisiae deletion strains, locus YMR058W, strain fet3, hits give low values 1.01 | S. cerevisiae deletion strains, locus YMR078C, strain ctf18, hits give low values 0.982 | S. cerevisiae deletion strains, locus YMR125W, strain sto1, hits give low values 1.02 | S. cerevisiae deletion strains, locus YMR129W, hits give low values 0.992 | S. cerevisiae deletion strains, locus YMR205C, strain PFK2, hits give low values 1.03 | S. cerevisiae deletion strains, locus YMR223W, strain ubp8, hits give low values 0.977 | S. cerevisiae deletion strains, locus YMR231W, strain pep5, hits give low values 1.01 | S. cerevisiae deletion strains, locus YMR263W, strain SAP30, hits give low values 1.02 | S. cerevisiae deletion strains, locus YMR307W, strain GAS1, hits give low values 1.05 | S. cerevisiae deletion strains, locus YNL067W, strain RPL9B, hits give low values 1.02 | S. cerevisiae deletion strains, locus YNL071W, strain lat1, hits give low values 1.01 | S. cerevisiae deletion strains, locus YNL128W, strain TEP1, hits give low values 1.02 | S. cerevisiae deletion strains, locus YNL153C, strain GIM3, hits give low values 1.03 | S. cerevisiae deletion strains, locus YNL209W, strain ssb2, hits give low values 1 | S. cerevisiae deletion strains, locus YNL233W, strain BNI4, hits give low values 1.02 | S. cerevisiae deletion strains, locus YNL248C, strain rpa49, hits give low values 0.974 | S. cerevisiae deletion strains, locus YNL250W, strain rad50, hits give low values 0.972 | S. cerevisiae deletion strains, locus YNL271C, strain bni1, hits give low values 0.972 | S. cerevisiae deletion strains, locus YNL298W, strain CLA4, hits give low values 0.977 | S. cerevisiae deletion strains, locus YNL307C, strain MCK1, hits give low values 0.986 | S. cerevisiae deletion strains, locus YNL322C, strain KRE1 (second series), hits give low values 1 | S. cerevisiae deletion strains, locus YNL322C, strain KRE1, hits give low values 1.01 | S. cerevisiae deletion strains, locus YNR049C, strain mso1, hits give low values 1.01 | S. cerevisiae deletion strains, locus YNR052C, strain pop2, hits give low values 0.97 | S. cerevisiae deletion strains, locus YOL006C, strain TOP1, hits give low values 1.07 | S. cerevisiae deletion strains, locus YOL012C, strain htz1 0.954 | S. cerevisiae deletion strains, locus YOL147C, strain pex11, hits give low values 0.992 | S. cerevisiae deletion strains, locus YOR001W, strain rrp6, hits give low values 0.992 | S. cerevisiae deletion strains, locus YOR061W, strain CKA2, hits give low values 1.01 | S. cerevisiae deletion strains, locus YOR069W, strain VPS5, hits give low values 1.01 | S. cerevisiae deletion strains, locus YOR070C, strain gyp1, hits give low values 1 | S. cerevisiae deletion strains, locus YOR080W, strain dia2, hits give low values 1.02 | S. cerevisiae deletion strains, locus YOR083W, strain WHI5, hits give low values 0.976 | S. cerevisiae deletion strains, locus YOR106W, strain vam3, hits give low values 0.991 | S. cerevisiae deletion strains, locus YOR136W, strain idh2, hits give low values 0.988 | S. cerevisiae deletion strains, locus YOR144C, strain elg1, hits give low values 0.99 | S. cerevisiae deletion strains, locus YOR184W, strain ser1, hits give low values 0.958 | S. cerevisiae deletion strains, locus YOR265W, strain rbl2, hits give low values 1.01 | S. cerevisiae deletion strains, locus YOR270C, strain vph1, hits give low values 1.01 | S. cerevisiae deletion strains, locus YOR290C, strain snf2, hits give low values 0.986 | S. cerevisiae deletion strains, locus YOR316C, strain cot1, hits give low values 0.991 | S. cerevisiae deletion strains, locus YPL051W, strain arl3, hits give low values 0.995 | S. cerevisiae deletion strains, locus YPL055C, strain LGE1, hits give low values 1.05 | S. cerevisiae deletion strains, locus YPL078C, strain atp4, hits give low values 0.993 | S. cerevisiae deletion strains, locus YPL106C, strain sse1, hits give low values 1.01 | S. cerevisiae deletion strains, locus YPL240C, strain hsp82, hits give low values 1.01 | S. cerevisiae deletion strains, locus YPL241C, strain CIN2, hits give low values 1.02 | S. cerevisiae deletion strains, locus YPR119W, strain clb2, hits give low values 0.986 | S. cerevisiae deletion strains, locus YPR141C, strain kar3, hits give low values 0.969 | S. cerevisiae deletion strains, locus YPR163C, strain tif3, hits give low values 0.992 | S. cerevisiae deletion strains, locus YPR167C, strain met16, hits give low values 0.985 | S. cerevisiae deletion strains, strain wtn01, hits give low values 0.98 | S. cerevisiae strains, strain wild type, hits give low values 1.01
